Compound activity from PubChem.
MITF primary: human MITF inhibition, primary screen | AlphaScreen MITF homodimerization, bead proximity signal | inhibition, % at 2.6 µM | actives 0.91% (n = 650,000) | AID 1259374; in the data active means inhibition above about 50%;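 further: 0% = vehicle wells with protein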
FBW7 act: human FBW7 E3 ligase activation, primary screen. Q969H0. AlphaScreen FBW7–phospho-cyclin E peptide binding, activator screen. normalized activity (activation), % at 26.1 µM. actives 0.13% (n = 650,000). AID 1259310; in the data active means normalized activity above about 1.9%;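 further: purified mutant Fbw7 with reduced substrate affinity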
Target sequence (Q969H0 whole entry, looked up): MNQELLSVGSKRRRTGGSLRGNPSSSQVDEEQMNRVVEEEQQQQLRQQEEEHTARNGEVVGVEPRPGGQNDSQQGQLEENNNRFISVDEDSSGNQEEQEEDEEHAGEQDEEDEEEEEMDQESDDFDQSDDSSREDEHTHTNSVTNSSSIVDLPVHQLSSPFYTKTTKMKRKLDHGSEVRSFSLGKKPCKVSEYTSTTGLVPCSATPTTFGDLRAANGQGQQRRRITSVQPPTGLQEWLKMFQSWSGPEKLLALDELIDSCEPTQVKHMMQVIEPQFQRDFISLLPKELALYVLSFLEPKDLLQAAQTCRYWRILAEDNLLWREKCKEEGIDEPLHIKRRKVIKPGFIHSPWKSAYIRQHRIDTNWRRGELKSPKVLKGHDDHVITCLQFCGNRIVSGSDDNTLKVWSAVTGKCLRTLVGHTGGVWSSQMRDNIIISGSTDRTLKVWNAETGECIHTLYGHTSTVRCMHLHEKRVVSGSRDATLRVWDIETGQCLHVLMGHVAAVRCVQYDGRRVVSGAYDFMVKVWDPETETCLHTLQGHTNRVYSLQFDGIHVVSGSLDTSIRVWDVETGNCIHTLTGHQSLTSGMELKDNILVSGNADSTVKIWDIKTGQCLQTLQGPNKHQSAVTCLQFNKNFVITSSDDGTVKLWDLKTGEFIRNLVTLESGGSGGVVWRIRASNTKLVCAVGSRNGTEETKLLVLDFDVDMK
TEAD-YAP block: TEAD-YAP interaction inhibition | actives 1.4% (n = 640,000) | inhibition, % at 9.12 µM | HEK-TIYL cells, TEAD-Gal4/YAP UAS-luciferase luminescence; in the data active means inhibition above about 32%;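 further: 0% = median of test compound wells and 100% = reference inhibitor wells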
GPR151 ag: activators of human GPR151 | AID 1508602 | Q8TDV0 | actives 1% (n = 650,000) | PathHunter beta-arrestin GPR151 cells, luminescence | activation, % at 11.2 µM; in the data active means activation above about 4.9%;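 further: 0% = median of compound wells and 100% = cells with positive control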
GPR151 confirm: human GPR151 activation, confirmation screen | activation, % at 11.2 µM | GPR151 PathHunter beta-arrestin cells, luminescence, 90 min; % of EA-reagent control over plate median | shares compounds with GPR151 ag | 6,700 tested, under 10 active;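 active means mean percent activation across replicates above the confirmation screen cutoff of 4.91%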
GPR119 counter: counter-screen for GPR151 activators: effect on human GPR119; activation, % at 11.2 µM; AID 1508611; shares compounds with GPR151 ag; actives 0.3% (n = 6,700); GPR119 PathHunter beta-arrestin cells, luminescence, 90 min; 0 = compound-well median, 100 = enzyme-acceptor control;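 active means mean percent activation in the counterscreen above 29.09%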;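 further: counterscreen on off-target GPR119 to flag nonselective hits from the GPR151 activator screen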
Active calls of the source: *; / = not tested or not shown; ! = not confirmed by another sample. A selection: hits, their analogues and other compounds. The true share with any hit is near 3.4%.

SMILES	MITF primary	FBW7 act	TEAD-YAP block	GPR151 ag	GPR151 confirm	GPR119 counter
CCOc1ccccc1NC(=O)CSc1nc2cc3c(cc2cc1C#N)OCO3	-14	0	31	0	/	/
CCCCCCc1cc2cc(/C(N)=N\NC(=O)c3ccncc3)c(=O)oc2cc1O	13	0	12	0	/	/
O=C(CCCc1ccccc1)Nc1cccc(N2CCC(NC3CCOCC3)CC2)c1	-11	0	0	2	/	/
O=C(c1c(F)cccc1Cl)N(c1ccc(F)cc1)C1C=CS(=O)(=O)C1 (centres undefined)	1	0	5	7.2*	0	6
Cc1cc(-c2cncnc2C2CCCN(S(C)(=O)=O)C2)on1 (centres undefined)	15	0	-1	1	/	/
O=C(N/C(=C/c1ccc(Cl)cc1)C(=O)N1CCOCC1)c1ccccc1Br	10	0	12	6.3*	-1	-13
Cc1cc(C(=O)N/N=C\c2ccc(Cl)cc2Cl)c(C)o1	12	0	-4	-2	/	/
COc1ccc(NC(=S)NCc2ccncc2)cc1	-8	0	0	-1	/	/
COc1cccc2c1CC(C(=O)Nc1ccc(-c3cn[nH]c3C)cc1OCCN(C)C)CO2 (centres undefined)	10	0	7	6.8*	0	-2
CCOC(=O)C(CC)n1ncn2c(cc3occc32)c1=O (centres undefined)	-1	0	-8	2	/	/
Cc1cc(CC(=N)N)c(C)cc1CC(=N)N	6	0	-5	5.4*	-1	-12
COc1ccc(C(=O)NN2C(=O)c3ccccc3C2=O)cc1I	7	0	9	5.1*	0	8
Fc1cc(-c2ccnc(Nc3ccc(-n4cnc(Br)n4)cc3)n2)cc(N2CCOCC2)c1	-8	0	6	0	/	/
Cc1ccccc1OCC(=O)Nc1ncc(S(=O)(=O)c2ccc([N+](=O)[O-])cc2)s1	-5	0	2	-1	/	/
COc1ccccc1-c1cnnc(N/N=C/c2c[nH]c3ccccc23)n1	17	0	-33	-1	/	/
COc1cc(OC)cc(-n2nc(C(=O)NC3CCCCCC3)c3ccccc3c2=O)c1	8	1	3	0	/	/
CCOc1cc(C2C(C(=O)OCCOc3ccccc3)=C(C)NC3=C2C(=O)CC(c2ccc(Cl)cc2)C3)ccc1O (centres undefined)	-11	0	10	1	/	/
CC1CCCN(S(=O)(=O)Cc2ccccc2)C1 (centres undefined)	1	0	-7	0	/	/
CCCCCC(O)CCC(=O)NNC(=S)Nc1ccccc1 (centres undefined)	7	0	2	1	/	/
NC(=O)c1ccccc1Nc1cc(Oc2ccccc2F)ncc1C(F)(F)F	-2	0	-1	3	/	/
COc1cc(C(CC(=O)N2CCCCC2)N2Cc3ccccc3C2=O)cc(OC)c1OC (centres undefined)	-14	0	-9	1	/	/
COc1ccc(NC(=O)COc2ccc(C)cc2C)c(OC)c1	10	0	3	7.9*	0	9
O=C(c1ccc(-c2cccc(Cl)c2Cl)o1)N1CCOCC1	10	0	-77	7.3*	0	-2
Clc1cccc(-n2ncc3c(NC4CC4)ncnc32)c1	-3	0	-32	-1	/	/
Cc1ccc(-c2noc(CCC(=O)NC3CCCC3)n2)cc1	31	1	-1	-2	/	/
SMILES	MITF primary	FBW7 act	TEAD-YAP block	GPR151 ag	GPR151 confirm	GPR119 counter
O=C1OC(c2ccccc2Br)=N/C1=C\c1ccc(I)cc1	13	0	6	5.3*	-1	-11
Cc1nc2c(-c3ccccc3)c(C)nn2c(C)c1CCC(=O)NCCN1CCOCC1	-4	0	1	7.6*	-1	-7
CC(=O)c1cccc(-c2ccc(Nc3cccc(N(C)C)c3)nc2)c1	6	-1	-57	1	/	/
O=C(Nc1ccc(Br)cc1)c1cccc(OCc2cccc(Cl)c2)c1	-4	0	-37	0	/	/
COc1ccc(CCNc2ccnc(Nc3ccc(N4CCOCC4)cc3)n2)cc1	10	0	78*	8.3*	3	60*
CCCOc1ccc(C(N)=O)cc1OC	21	0	4	5.6*	1	7
O=C(Nc1ccccc1Br)c1c(O)c2cccc3c2n(c1=O)CC3	-15	0	4	5.4*	-1	-10
CC(=O)c1ccc(NC2=C(N3CCCCC3)C(=O)c3ccccc3C2=O)cc1	3	0	-4	-2	/	/
CC(C)c1ccc(CNc2cc(N3CCN(S(C)(=O)=O)CC3)ccc2[N+](=O)[O-])cc1	12	0	2	-1	/	/
Cc1cncc2c(S(=O)(=O)N3CCCN(C(=O)CN)C[C@@H]3C)cccc12	11	0	-7	3	/	/
COc1ccc(/C=C/C(=O)c2ccc[nH]2)cc1OC	17	0	-45	5.8*	-1	-2
Cc1ccc2nc(/C(C#N)=C\c3ccccc3OCC#N)[nH]c2c1	10	0	-28	5.1*	2	7
CCOC(=O)C(=O)Nc1ccc2nc3n(c(=O)c2c1)CCCCC3	-22	0	2	5.4*	0	-6
O=C(C[n+]1ccccc1)N/N=C/c1cccs1	12	0	8	6.1*	1	2
Cc1ccc(CN2CCc3nnc(CNC(=O)c4ccccc4)n3CC2)cc1	6	0	5	6.0*	0	5
COc1cc(C(C)=O)ccc1OCC(O)CNCC1(N2CCCCC2)CCCCC1 (centres undefined)	42	0	2	-2	/	/
O=C1CC(C(=O)Nc2ccccc2Cl)c2ccccc21 (centres undefined)	8	0	-1	9.4*	0	0
CSc1ccc(S(=O)(=O)Nc2ccc(S(=O)(=O)N3CCOCC3)cc2)cc1	0	0	-2	5.8*	0	4
CCCn1cnc2c1c(=O)n(C)c(=O)n2C	-1	0	3	2	/	/
COc1cccc(/C=C/C(=O)c2c(C)cc(C)[nH]c2=O)c1O	2	0	1	0	/	/
CC(C)n1c(C(F)(F)F)nc2ccccc21	10	0	6	5.2*	2	9
O=C(Cc1ccc([N+](=O)[O-])cc1)Nc1ccc2c(c1)oc1ccccc12	14	0	0	0	/	/
O=c1[nH]c2ccc(S(=O)(=O)N3CCN(c4ccccn4)CC3)cc2s1	-5	0	-13	5.1*	0	6
CC(C)(C)c1ccc(C(=O)Nc2ccc(O)c(-c3nc4cc(Cl)ccc4o3)c2)cc1	-7	0	1	1	/	/
CCCNc1cc(Nc2ccncn2)nc(N)n1	2	0	-4	18*	0	3
Cc1ccccc1C(=O)N(Cc1ccsc1)C1CC1	-4	0	4	0	/	/
